Holding throughout (assay): NCI-60 one-dose screen, 48 h (100 = growth as untreated, 0 = no growth, -100 = all killed)
One assay deals with SR leukemia. The settings on record: 10 µM unless noted.
The next assay has as its system RPMI-8226 leukemia. Particulars: 10 µM unless noted.
The subject of a further assay is OVCAR-8 ovarian. The settings on record: 10 µM unless noted.
The test system of a further assay is OVCAR-5 ovarian. Particulars: 10 µM unless noted.
For a further assay, the system named is OVCAR-4 ovarian. The settings on record: 10 µM unless noted.
In the next assay the test system is SK-OV-3 ovarian. Particulars: 10 µM unless noted.
Another assay has as its system IGROV1 ovarian. Particulars: 10 µM unless noted.
The test system of the next assay is OVCAR-3 ovarian. Particulars: 10 µM unless noted.
In a further assay the test system is HS 578T breast. The settings on record: 10 µM.
A further assay concerns NCI/ADR-RES ovarian. Particulars: 10 µM unless noted.
Another assay deals with T-47D breast. The settings on record: 10 µM unless noted.
The test system of the next assay is BT-549 breast. Particulars: 10 µM unless noted.
The subject of the next assay is MDA-MB-435 melanoma. Particulars: 10 µM unless noted.
For another assay, the system named is SW-620 colon. The settings on record: 10 µM unless noted.
For another assay, the system named is MCF7 breast. The settings on record: 10 µM unless noted.
The subject of the next assay is HCT-116 colon. The settings on record: 10 µM unless noted.
A further assay has as its system HCC-2998 colon. The settings on record: 10 µM.
Another assay has as its system KM12 colon. Particulars: 10 µM unless noted.

This is part of a sample that, as a whole, favours compounds with a hit. Of some 83,000 tested, about 20% had one in any assay.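 Plates (96-well) were seeded with cells, treated with compound at one concentration, and incubated for 48 hours before percent growth was determined.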 Unmarked numbers belong to inactive results. The source made the active and inactive calls. How the source made its calls: active means growth percent below 10; inactive means the rest.

Consider `CNC(=O)c1cc(Oc2cccc3nc(Nc4ccc(Oc5ccccc5)cc4)ccc23)ccn1`, for which the growth is 30.2% with SR leukemia; 47.9% in the assay with RPMI-8226 leukemia; 75.8% with OVCAR-8 ovarian; 83.4% in the assay on OVCAR-5 ovarian; 52.1% in the assay with OVCAR-4 ovarian; 87.1% in the assay with SK-OV-3 ovarian. The growth with IGROV1 ovarian is 92.4%; in the assay on OVCAR-3 ovarian it was 72.7%; with HS 578T breast, 81.9%; in the assay on NCI/ADR-RES ovarian, 72.6%; in the assay with T-47D breast it was 43.3%; in the assay with BT-549 breast, 57.2%. The growth is 66.1% in the assay on MDA-MB-435 melanoma; 87.8% in the assay with SW-620 colon; 43.2% in the assay on MCF7 breast; 48% in the assay on HCT-116 colon; 94% in the assay with HCC-2998 colon; 67.8% in the assay with KM12 colon.

As for `CCCCCCCC(=O)SCC/C=C/[C@@H]1CC(=O)NCc2cccc(n2)C2=N[C@@](C)(CS2)C(=O)N[C@@H](C(C)C)C(=O)N1`, the growth with SR leukemia is 18.9%; with RPMI-8226 leukemia, 17.1%; in the assay on OVCAR-8 ovarian it was 32.1%; with OVCAR-5 ovarian, 25.5%; in the assay with OVCAR-4 ovarian, 34.4%; in the assay with SK-OV-3 ovarian it was 10.3%. The growth is 26% in the assay with IGROV1 ovarian; 22% in the assay on OVCAR-3 ovarian; 26.2% with HS 578T breast; 86.7% with NCI/ADR-RES ovarian; -7.49% (active) in the assay on T-47D breast; 41.4% in the assay with BT-549 breast. The growth in the assay with MDA-MB-435 melanoma was 19.6%; in the assay with SW-620 colon, 69.3%; in the assay with MCF7 breast it was 28.3%; with HCT-116 colon, 2.91% (active); with HCC-2998 colon, 12.6%; in the assay on KM12 colon it was 24.9%.

`Cc1cccc(NC(=O)[C@@H]2c3ccccc3C(=O)N(c3ccc(Cl)cc3)[C@H]2c2ccc(Cl)cc2)n1`: the growth is 34.5% in the assay with SR leukemia; 24.5% with RPMI-8226 leukemia; 51.2% with OVCAR-8 ovarian; 78.7% in the assay with OVCAR-5 ovarian; 45.1% with OVCAR-4 ovarian; 55.1% in the assay on SK-OV-3 ovarian. Also, the growth in the assay with IGROV1 ovarian is 73.5%; in the assay with OVCAR-3 ovarian, 61.8%; in the assay with HS 578T breast it was 72.4%; in the assay on NCI/ADR-RES ovarian, 47.8%; with T-47D breast it was 41.6%; in the assay with BT-549 breast, 63.3%. Besides, the growth is 46.6% in the assay on MDA-MB-435 melanoma; 40.6% in the assay on SW-620 colon; 40.9% in the assay with MCF7 breast; 26.2% in the assay on HCT-116 colon; 50.6% in the assay with HCC-2998 colon.

With `COc1cnc2c(c1)C(=O)c1c-2n(CCCN2CCC(O)CC2)c(=O)c2cc(Cl)ccc12`, the growth was -16.9% (active) in the assay with SR leukemia; 8.25% (active) with RPMI-8226 leukemia; 46.1% in the assay on OVCAR-8 ovarian; 101% in the assay on OVCAR-5 ovarian; 70% with OVCAR-4 ovarian; 27.8% with SK-OV-3 ovarian. For the same compound, the growth is 55.6% with IGROV1 ovarian; 80.9% with OVCAR-3 ovarian; 86.7% with HS 578T breast; 28.3% in the assay on NCI/ADR-RES ovarian; 42.8% in the assay with T-47D breast; 46.9% in the assay on BT-549 breast. For the same compound, the growth in the assay on MDA-MB-435 melanoma is 76.1%; in the assay on SW-620 colon, -32.1% (active); in the assay with MCF7 breast, 0.872% (active); in the assay on HCT-116 colon, -60% (active); with HCC-2998 colon, 51.5%.

For the compound `N#CC1(C#N)C(c2cccs2)NC(c2cccs2)C1(C#N)C#N` (stereo unspecified), the growth in the assay on SR leukemia was 110%; in the assay with RPMI-8226 leukemia, 107%; with OVCAR-8 ovarian, 101%; in the assay on OVCAR-5 ovarian it was 109%; in the assay with OVCAR-4 ovarian, 92.7%; in the assay on SK-OV-3 ovarian, 99.1%. In addition, the growth with IGROV1 ovarian was 101%; with OVCAR-3 ovarian, 98.1%; in the assay with HS 578T breast it was 104%; in the assay with NCI/ADR-RES ovarian, 97.6%; with T-47D breast, 91%; with BT-549 breast, 101%. Further, the growth in the assay on MDA-MB-435 melanoma was 107%; in the assay with SW-620 colon, 108%; in the assay with MCF7 breast, 90.3%; in the assay with HCT-116 colon, 97.6%; in the assay with HCC-2998 colon, 100%.

For `CC(=O)Oc1ccccc1C(=O)N=C1[Se]CCN1C(=O)c1ccccc1OC(C)=O`, the growth is 24% in the assay with SR leukemia; 12.1% in the assay with RPMI-8226 leukemia; -12.1% (active) in the assay on OVCAR-8 ovarian; -12.4% (active) in the assay on OVCAR-5 ovarian; -2.68% (active) in the assay on OVCAR-4 ovarian; -30.6% (active) with SK-OV-3 ovarian. Besides, the growth in the assay on IGROV1 ovarian is -15.1% (active); in the assay with OVCAR-3 ovarian it was -74.2% (active); with HS 578T breast, -14.9% (active); in the assay with NCI/ADR-RES ovarian it was -6.15% (active); in the assay on T-47D breast, -15.2% (active); with BT-549 breast it was -94.3% (active). The growth was -57.2% (active) in the assay on MDA-MB-435 melanoma; -26.7% (active) in the assay with SW-620 colon; 5.48% (active) in the assay on MCF7 breast; -44% (active) with HCT-116 colon; -4.02% (active) in the assay on HCC-2998 colon; -12.6% (active) in the assay on KM12 colon.

In the case of `Cc1cc2c(-c3nc4ccccn4c3NC34CC5CC(CC(C5)C3)C4)c(O)c(O)cc2c(O)c1-c1c(C)cc2c(-c3nc4ccccn4c3NC34CC5CC(CC(C5)C3)C4)c(O)c(O)cc2c1O`, the growth in the assay with SR leukemia is 13.1%; in the assay on RPMI-8226 leukemia, 24.4%; in the assay on OVCAR-8 ovarian, 12.3%; with OVCAR-5 ovarian, 29.3%; with OVCAR-4 ovarian, 21.4%; with SK-OV-3 ovarian, -11.1% (active). Besides, the growth in the assay on IGROV1 ovarian is 21.3%; in the assay on OVCAR-3 ovarian it was 27.6%; in the assay on HS 578T breast, 21.8%; in the assay on NCI/ADR-RES ovarian, 9.01% (active); with T-47D breast, -0.388% (active); with BT-549 breast, 9.45% (active). The growth in the assay on MDA-MB-435 melanoma is 16.5%; with SW-620 colon, 23.5%; with MCF7 breast it was 12.3%; with HCT-116 colon, 12%; with HCC-2998 colon, 31%.

Take `CCN1CCN(c2nc(C)cc(N(CCNc3ccnc4cc(Cl)ccc34)Cc3ccc4c(c3)OCO4)n2)CC1`: the growth with SR leukemia was -35.2% (active); in the assay with RPMI-8226 leukemia, -30.4% (active); in the assay on OVCAR-8 ovarian, 16.1%; in the assay with OVCAR-5 ovarian, 78.2%; in the assay on OVCAR-4 ovarian it was 34.1%; in the assay with SK-OV-3 ovarian it was 74.8%. In addition, the growth with IGROV1 ovarian was 42.7%; in the assay on OVCAR-3 ovarian it was 20.9%; in the assay on HS 578T breast, 22.1%; with NCI/ADR-RES ovarian, 36.4%; in the assay with T-47D breast, -51.7% (active); in the assay on BT-549 breast it was 21.5%. The growth in the assay with MDA-MB-435 melanoma was -72.5% (active); with SW-620 colon, 3.4% (active); with MCF7 breast it was 23.8%; with HCT-116 colon, 10.3%.

`Cc1cc(O)c2c(c1)C1OC(=O)CCCCCN1C1=C2C(=O)c2cccc(OC3CC(O)C(O)C(C)O3)c2C1=O` (stereo unspecified): the growth with SR leukemia was 54.2%; with RPMI-8226 leukemia, 73.3%; in the assay with OVCAR-8 ovarian, 52.9%; with OVCAR-5 ovarian it was 130%; in the assay on OVCAR-4 ovarian, 90.2%; in the assay on SK-OV-3 ovarian, 89.8%. For the same compound, the growth in the assay with IGROV1 ovarian is 96.4%; in the assay with OVCAR-3 ovarian, 7.5% (active); with HS 578T breast, 71.5%; in the assay with NCI/ADR-RES ovarian, 91%; with T-47D breast, 85.6%; with BT-549 breast, 83.6%. Moreover, the growth with MDA-MB-435 melanoma was 13.1%; with SW-620 colon, 99.9%; in the assay on MCF7 breast, 17.7%; with HCT-116 colon, 24.5%; in the assay on HCC-2998 colon it was 73%; in the assay on KM12 colon, 83.4%.

The record behind these values is PubChem BioAssay (NCI).
